The values below come from PubChem BioAssay AID651919 (Sanford-Burnham Center for Chemical Genomics, 2012).

Several values for one entry are separate records, joined by “and”; a condition that tells them apart may be missing. Identical values can stand only once.

The target in this experiment is C-X-C chemokine receptor type 6 (Homo sapiens) (UniProt O00574). Put plainly: CXCR6 and CXCR5 receptor antagonist panel, profiling panel, selectivity assay for CXCR6 antagonist project, cell-based, CHO-K1 PathHunter beta-arrestin, luminescence, set 4 (AID 651919). The note with it: run 2, at 79 µM (top of the series).
Chain of C-X-C chemokine receptor type 6 (Homo sapiens) (O00574 whole entry, looked up): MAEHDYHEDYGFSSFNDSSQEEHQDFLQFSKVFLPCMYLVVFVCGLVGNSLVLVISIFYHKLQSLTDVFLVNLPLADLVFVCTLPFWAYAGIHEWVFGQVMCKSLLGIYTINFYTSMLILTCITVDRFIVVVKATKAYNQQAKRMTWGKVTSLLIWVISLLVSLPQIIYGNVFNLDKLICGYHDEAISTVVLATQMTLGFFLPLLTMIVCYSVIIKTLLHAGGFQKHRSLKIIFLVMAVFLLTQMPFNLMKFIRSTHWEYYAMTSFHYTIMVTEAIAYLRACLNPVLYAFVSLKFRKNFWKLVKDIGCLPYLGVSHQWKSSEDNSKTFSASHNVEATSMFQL
One may read the inhibition as the change of the read-out against control, counted positive when it falls. As to `COc1cccc(C(=O)NC2CC3CCCC(C2)N3CC(=O)Nc2ccc(Cl)cc2)c1` (centres undefined), the inhibition was -8.76%.
On to `COc1ccc(NC(=O)CN2C3CCCC2CC(NC(=O)c2ccc4c(c2)OCO4)C3)cc1` (centres undefined), for which the inhibition was determined as 4.54%.
Consider `O=C(CN1C2CCCC1CC(NC(=O)c1ccc3c(c1)OCO3)C2)Nc1ccc(F)cc1` (centres undefined), for which the inhibition is -2.79%.
`COc1cc(OC)cc(C(=O)NC2CC3CCCC(C2)N3CC(=O)Nc2ccc(F)cc2)c1` (centres undefined): the inhibition was -4.2%.
The figure for `COc1cc(C(=O)NC2CC3CCCC(C2)N3CC(=O)Nc2ccc(Cl)cc2)cc(OC)c1OC` (centres undefined) is 90.4%; for `COc1cc(C(=O)NC2CC3CCCC(C2)N3CC(=O)Nc2ccccc2)cc(OC)c1OC` (centres undefined) it is 94% and 90.4%; for `COc1cc(C(=O)NC2CC3CCCC(C2)N3CC(=O)Nc2ccc(F)cc2)cc(OC)c1OC` (centres undefined) it is 81.3%.
For `O=C(CN1C2CCCC1CC(NC(=O)c1ccccc1)C2)Nc1ccccc1` (centres undefined), the inhibition was 7.76%.
The figure for `O=C(CN1C2CCCC1CC(NC(=O)c1ccc3c(c1)OCO3)C2)Nc1ccccc1` (centres undefined) is 5.06%; for `COc1ccc(NC(=O)CN2C3CCCC2CC(NC(=O)c2ccc(OC)cc2)C3)cc1` (centres undefined) it is 4.54%.
On to `O=C(CN1C2CCCC1CC(NC(=O)c1ccc3c(c1)OCO3)C2)Nc1ccc(Cl)cc1` (centres undefined), for which the inhibition was -3.16%.
Turning to `COc1ccc(NC(=O)CN2C3CCCC2CC(NC(=O)c2cc(OC)cc(OC)c2)C3)cc1` (centres undefined), the inhibition was -0.62%.
The figure for `COc1ccc(CN2C3CCCC2CC(NC(=O)c2cc(OC)c(OC)c(OC)c2)C3)cc1` (centres undefined) is 56.8%.
The figure for `COc1ccc(C(=O)NC2CC3CCCC(C2)N3CC(=O)Nc2ccccc2)cc1` (centres undefined) is 8.56%; for `COc1ccc(NC(=O)CN2C3CCCC2CC(NC(=O)c2cccc(OC)c2)C3)cc1` (centres undefined) it is -0.0157%.
With `Cc1ccc(NC(=O)CN2C3CCCC2CC(NC(=O)c2ccc4c(c2)OCO4)C3)cc1` (centres undefined), the inhibition amounted to 5.62%.
Regarding `COc1cc(OC)cc(C(=O)NC2CC3CCCC(C2)N3CC(=O)Nc2ccc(Cl)cc2)c1` (centres undefined), the inhibition is -8.8%.
With `COc1ccc(C(=O)NC2CC3CCCC(C2)N3CC(=O)Nc2ccc(Cl)cc2)cc1` (centres undefined), the inhibition is -10.3%.
Take `COc1ccccc1NC(=O)CN1C2CCCC1CC(NC(=O)c1cc(OC)c(OC)c(OC)c1)C2` (centres undefined): the inhibition turned out to be 98.2%.
Turning to `COc1cc(C(=O)NC2CC3CCCC(C2)N3CC(=O)Nc2ccccc2Cl)cc(OC)c1OC` (centres undefined), the inhibition is 100% and 99.1%.
In the case of `COc1ccc(C(=O)NC2CC3CCCC(C2)N3CC(=O)Nc2ccc(C)cc2)cc1OC` (centres undefined) it was 4.86%; in that of `COc1cc(C(=O)NC2CC3CCCC(C2)N3CC(=O)Nc2ccc(C)cc2)cc(OC)c1OC` (centres undefined), 77.6%.
Regarding `COc1cccc(C(=O)NC2CC3CCCC(C2)N3CC(=O)Nc2ccccc2)c1` (centres undefined), the inhibition came out at 8.64%.
On to `COc1ccc(C(=O)NC2CC3CCCC(C2)N3CC(=O)Nc2ccc(Cl)cc2)cc1OC` (centres undefined), for which the inhibition is 14.6%.
On to `COc1ccc(C(=O)NC2CC3CCCC(C2)N3CC(=O)Nc2ccc(F)cc2)cc1` (centres undefined), for which the inhibition is -0.539%.
With `COc1ccc(C(=O)NC2CC3CCCC(C2)N3CC(=O)Nc2ccccc2)cc1OC` (centres undefined), the inhibition was determined as 30.3%.
As to `COc1ccc(NC(=O)CN2C3CCCC2CC(NC(=O)c2ccc(OC)c(OC)c2)C3)cc1` (centres undefined), the inhibition is -3.76%.
In the case of `COc1ccc(C(=O)NC2CC3CCCC(C2)N3CC(=O)Nc2ccc(F)cc2)cc1OC` (centres undefined), the inhibition turned out to be 29.3%.
With `COc1cccc(C(=O)NC2CC3CCCC(C2)N3CC(=O)Nc2ccc(F)cc2)c1` (centres undefined), the inhibition was determined as 2.48%.
With `COc1cc(OC)cc(C(=O)NC2CC3CCCC(C2)N3CC(=O)Nc2ccc(C)cc2)c1` (centres undefined), the inhibition stood at 55.4%.
The figure for `COc1ccc(C(=O)NC2CC3CCCC(C2)N3CC(=O)Nc2ccc(C)cc2)cc1` (centres undefined) is 6.15%; for `COc1cccc(C(=O)NC2CC3CCCC(C2)N3CC(=O)Nc2ccc(C)cc2)c1` (centres undefined) it is 3.25%.
For the compound `COc1ccc(NC(=O)CN2C3CCCC2CC(NC(=O)c2cc(OC)c(OC)c(OC)c2)C3)cc1` (centres undefined), the inhibition came to 61.4%.
In the case of `COc1cc(OC)cc(C(=O)NC2CC3CCCC(C2)N3CC(=O)Nc2ccccc2)c1` (centres undefined) it was 3.13%.
